# According to PMC7862700, “An all-to-all approach to the identification of sequence-specific readers for epigenetic DNA modifications on cytosine”:
# Legend:
# Assay in all cases: DAPPL (digital affinity profiling via proximity ligation, sequencing); 10 mM Tris-HCl pH 7.5, 50 mM NaCl, 1 mM DTT, 4% glycerol, room temperature, 30 min; GST-TFs on glutathione beads, 16-mer random dsDNA library, 0.1% formaldehyde crosslink after washing; high values mean tight binding
# Conditions in all cases: protein: recombinant; tags: N-terminal GST; dsDNA, one strand shown
# ELK1 = target: T1, ELK1 (Homo sapiens, UniProt P19419 1-428)
# T1 sequence: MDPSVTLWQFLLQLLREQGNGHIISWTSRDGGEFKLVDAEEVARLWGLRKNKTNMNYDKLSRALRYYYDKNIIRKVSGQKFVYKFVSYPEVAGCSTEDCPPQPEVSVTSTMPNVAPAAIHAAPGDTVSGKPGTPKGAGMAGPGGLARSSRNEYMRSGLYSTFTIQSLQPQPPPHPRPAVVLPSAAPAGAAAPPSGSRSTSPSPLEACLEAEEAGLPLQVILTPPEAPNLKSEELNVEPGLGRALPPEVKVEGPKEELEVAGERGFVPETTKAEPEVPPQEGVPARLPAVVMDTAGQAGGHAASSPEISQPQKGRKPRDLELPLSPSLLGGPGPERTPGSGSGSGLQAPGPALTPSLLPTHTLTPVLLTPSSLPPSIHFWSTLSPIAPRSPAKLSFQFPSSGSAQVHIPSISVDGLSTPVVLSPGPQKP
# In short: (§1)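 A tag-only sample was pooled with DNA-barcoded human transcription factors that had been expressed in yeast as GST fusions and captured on glutathione beads. The pools were incubated for 30 min at room temperature with 200 nmole of a random double-stranded 16-mer DNA library in Tris/NaCl/DTT/glycerol buffer, then washed, crosslinked with 0.1% formaldehyde, proximity-ligated (BsaI/T4 ligase, 1 h, 37 °C), PCR-amplified and sequenced on an Illumina NextSeq500. Binding signal is each hexamer's read frequency for a factor divided by its frequency for the tag-only sample.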
# GABPA = target: T2, GABPA (Homo sapiens, UniProt Q06546 1-454)
# T2 sequence: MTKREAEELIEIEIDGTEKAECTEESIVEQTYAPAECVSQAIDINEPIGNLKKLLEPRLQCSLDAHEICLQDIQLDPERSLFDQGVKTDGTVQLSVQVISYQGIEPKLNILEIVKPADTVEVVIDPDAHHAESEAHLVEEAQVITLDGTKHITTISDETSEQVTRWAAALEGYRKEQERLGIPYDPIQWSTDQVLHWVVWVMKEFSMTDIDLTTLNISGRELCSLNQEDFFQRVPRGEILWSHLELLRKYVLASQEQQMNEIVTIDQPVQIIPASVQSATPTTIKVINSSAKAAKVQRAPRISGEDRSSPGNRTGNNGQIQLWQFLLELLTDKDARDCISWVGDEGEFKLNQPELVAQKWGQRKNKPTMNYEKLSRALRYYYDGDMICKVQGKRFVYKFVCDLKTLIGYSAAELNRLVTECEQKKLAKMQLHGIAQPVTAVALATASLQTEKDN
# In short: as §1
# ERG = target: T3, ERG (Homo sapiens, UniProt P11308 1-479)
# T3 sequence: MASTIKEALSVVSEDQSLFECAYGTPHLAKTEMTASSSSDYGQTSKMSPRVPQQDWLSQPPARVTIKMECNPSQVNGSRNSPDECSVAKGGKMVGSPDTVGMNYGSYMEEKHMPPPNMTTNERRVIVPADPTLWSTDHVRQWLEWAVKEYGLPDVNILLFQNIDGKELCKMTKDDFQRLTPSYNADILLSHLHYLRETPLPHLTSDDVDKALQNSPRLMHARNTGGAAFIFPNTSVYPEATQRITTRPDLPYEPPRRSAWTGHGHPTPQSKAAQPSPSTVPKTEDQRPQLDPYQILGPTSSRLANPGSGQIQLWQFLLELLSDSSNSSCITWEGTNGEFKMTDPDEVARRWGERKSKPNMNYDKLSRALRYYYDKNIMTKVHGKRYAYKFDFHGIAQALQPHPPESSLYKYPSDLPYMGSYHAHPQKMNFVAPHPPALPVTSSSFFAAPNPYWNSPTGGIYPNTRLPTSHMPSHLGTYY
# In short: as §1
# ELF1 = ELF1 (Homo sapiens, UniProt P32519 1-619)
# Sequence of ELF1 (P32519 whole entry): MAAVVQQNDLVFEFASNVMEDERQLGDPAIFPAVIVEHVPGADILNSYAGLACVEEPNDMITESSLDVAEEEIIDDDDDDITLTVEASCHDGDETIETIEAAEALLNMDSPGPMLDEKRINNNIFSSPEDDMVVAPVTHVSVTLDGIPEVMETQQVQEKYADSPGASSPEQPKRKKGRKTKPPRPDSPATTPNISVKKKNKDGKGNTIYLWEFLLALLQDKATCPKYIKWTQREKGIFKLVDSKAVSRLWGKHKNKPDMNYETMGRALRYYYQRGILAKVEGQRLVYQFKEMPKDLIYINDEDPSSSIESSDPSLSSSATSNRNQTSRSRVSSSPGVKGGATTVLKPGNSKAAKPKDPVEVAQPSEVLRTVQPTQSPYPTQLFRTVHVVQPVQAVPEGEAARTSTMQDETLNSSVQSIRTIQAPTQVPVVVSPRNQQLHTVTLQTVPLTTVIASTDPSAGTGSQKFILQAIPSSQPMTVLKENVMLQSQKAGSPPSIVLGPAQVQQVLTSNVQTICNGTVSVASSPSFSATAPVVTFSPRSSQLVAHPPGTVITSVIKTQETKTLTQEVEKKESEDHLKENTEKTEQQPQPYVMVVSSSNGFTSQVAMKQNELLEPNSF
# In short: as §1
# EHF = target: T4, EHF (Homo sapiens, UniProt Q9NZC4 1-300)
# T4 sequence: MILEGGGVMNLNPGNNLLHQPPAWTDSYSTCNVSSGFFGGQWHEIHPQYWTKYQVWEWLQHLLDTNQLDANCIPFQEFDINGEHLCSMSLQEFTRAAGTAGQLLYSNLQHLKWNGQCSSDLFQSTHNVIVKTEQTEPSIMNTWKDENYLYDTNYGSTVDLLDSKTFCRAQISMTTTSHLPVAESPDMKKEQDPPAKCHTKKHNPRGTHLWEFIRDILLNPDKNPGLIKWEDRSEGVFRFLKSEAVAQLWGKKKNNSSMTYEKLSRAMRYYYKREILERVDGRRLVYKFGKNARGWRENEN
# In short: as §1
# SPIB = SPIB (Homo sapiens, UniProt Q01892 1-262)
# Sequence of SPIB (Q01892 whole entry): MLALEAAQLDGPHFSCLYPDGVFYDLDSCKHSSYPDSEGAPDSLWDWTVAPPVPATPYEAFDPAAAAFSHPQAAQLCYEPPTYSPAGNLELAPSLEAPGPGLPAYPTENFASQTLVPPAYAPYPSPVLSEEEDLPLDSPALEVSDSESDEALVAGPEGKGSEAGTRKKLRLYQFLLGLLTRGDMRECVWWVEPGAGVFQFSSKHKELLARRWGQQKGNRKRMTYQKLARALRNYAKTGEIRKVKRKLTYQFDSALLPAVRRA
# In short: as §1
# FEV = target: T5, FEV (Homo sapiens, UniProt Q99581 1-238)
# T5 sequence: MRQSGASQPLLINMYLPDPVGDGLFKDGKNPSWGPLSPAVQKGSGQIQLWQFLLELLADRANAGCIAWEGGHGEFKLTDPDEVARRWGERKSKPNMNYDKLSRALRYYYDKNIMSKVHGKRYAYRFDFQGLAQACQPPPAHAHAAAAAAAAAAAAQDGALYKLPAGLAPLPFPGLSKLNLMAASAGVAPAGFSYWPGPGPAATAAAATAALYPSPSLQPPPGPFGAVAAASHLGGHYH
# In short: as §1
# ETV5 = ETV5 (Homo sapiens, UniProt P41161 1-510)
# Sequence of ETV5 (P41161 whole entry): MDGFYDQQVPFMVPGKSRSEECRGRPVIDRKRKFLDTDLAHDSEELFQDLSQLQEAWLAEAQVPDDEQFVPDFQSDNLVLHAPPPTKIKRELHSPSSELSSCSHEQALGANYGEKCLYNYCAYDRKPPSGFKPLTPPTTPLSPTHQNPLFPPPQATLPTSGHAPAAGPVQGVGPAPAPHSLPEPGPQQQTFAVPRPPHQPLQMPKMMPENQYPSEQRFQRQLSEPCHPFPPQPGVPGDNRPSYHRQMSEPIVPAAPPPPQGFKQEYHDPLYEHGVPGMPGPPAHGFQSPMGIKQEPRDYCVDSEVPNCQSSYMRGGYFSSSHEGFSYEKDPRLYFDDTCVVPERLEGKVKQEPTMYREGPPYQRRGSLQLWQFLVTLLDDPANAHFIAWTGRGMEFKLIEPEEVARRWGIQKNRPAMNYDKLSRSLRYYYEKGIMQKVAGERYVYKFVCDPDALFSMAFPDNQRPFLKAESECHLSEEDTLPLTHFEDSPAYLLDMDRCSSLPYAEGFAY
# In short: as §1
# ELF4 = ELF4 (Homo sapiens, UniProt Q99607 1-663)
# Sequence of ELF4 (Q99607 whole entry): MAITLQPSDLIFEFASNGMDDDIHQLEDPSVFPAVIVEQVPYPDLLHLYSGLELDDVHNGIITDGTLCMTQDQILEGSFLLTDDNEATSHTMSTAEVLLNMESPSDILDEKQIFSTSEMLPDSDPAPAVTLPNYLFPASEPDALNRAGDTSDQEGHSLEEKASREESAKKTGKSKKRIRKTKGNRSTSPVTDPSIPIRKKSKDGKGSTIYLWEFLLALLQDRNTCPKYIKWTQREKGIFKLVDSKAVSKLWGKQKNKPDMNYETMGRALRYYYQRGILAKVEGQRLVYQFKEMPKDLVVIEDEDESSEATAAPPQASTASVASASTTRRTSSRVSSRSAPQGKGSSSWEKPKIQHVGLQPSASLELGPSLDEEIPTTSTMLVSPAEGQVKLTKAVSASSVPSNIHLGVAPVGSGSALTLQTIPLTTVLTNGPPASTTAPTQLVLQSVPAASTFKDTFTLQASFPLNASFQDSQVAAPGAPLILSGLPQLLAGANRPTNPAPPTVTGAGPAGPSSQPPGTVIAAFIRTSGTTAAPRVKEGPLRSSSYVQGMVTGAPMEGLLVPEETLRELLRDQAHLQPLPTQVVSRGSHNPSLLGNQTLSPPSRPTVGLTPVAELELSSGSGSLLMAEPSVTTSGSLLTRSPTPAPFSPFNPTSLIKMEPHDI
# In short: as §1
# ELK4 = target: T6, ELK4 (Homo sapiens, UniProt P28324-2 1-405)
# T6 sequence: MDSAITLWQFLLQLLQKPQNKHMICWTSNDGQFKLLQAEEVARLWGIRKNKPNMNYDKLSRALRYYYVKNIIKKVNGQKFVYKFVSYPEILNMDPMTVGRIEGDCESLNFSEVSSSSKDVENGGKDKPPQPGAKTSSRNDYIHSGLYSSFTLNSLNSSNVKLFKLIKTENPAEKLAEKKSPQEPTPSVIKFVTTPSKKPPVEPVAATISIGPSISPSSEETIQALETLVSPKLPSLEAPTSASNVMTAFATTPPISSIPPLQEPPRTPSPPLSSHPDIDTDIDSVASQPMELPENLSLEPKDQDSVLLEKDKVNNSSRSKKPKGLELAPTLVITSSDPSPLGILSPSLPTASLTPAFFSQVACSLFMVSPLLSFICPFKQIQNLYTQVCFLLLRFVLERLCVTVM
# In short: as §1
sequence,measurement,setting,value
AAGATC,binding signal,ELK1,"1.07 fold enrichment (6-mer frequency, TF over GST control)"
same,binding signal,GABPA,"1.08 fold enrichment (6-mer frequency, TF over GST control)"
same,binding signal,ERG,"1.07 fold enrichment (6-mer frequency, TF over GST control)"
same,binding signal,ELF1,"1.05 fold enrichment (6-mer frequency, TF over GST control)"
same,binding signal,EHF,"1.04 fold enrichment (6-mer frequency, TF over GST control)"
same,binding signal,SPIB,"1.13 fold enrichment (6-mer frequency, TF over GST control)"
same,binding signal,FEV,"1.03 fold enrichment (6-mer frequency, TF over GST control)"
same,binding signal,ETV5,"1.03 fold enrichment (6-mer frequency, TF over GST control)"
same,binding signal,ELF4,"1.03 fold enrichment (6-mer frequency, TF over GST control)"
same,binding signal,ELK4,"1.01 fold enrichment (6-mer frequency, TF over GST control)"
